Results on 38 compounds are retold here after the supplement of paper PMC3842684.

SMILES strings stand for the structures.

This assay concerns P. falciparum NF54-pfs16-GFP early (I-III) stage gametocytes. In words: relative % inhibition of viable gametocyte number; higher = more gametocytocidal. The following applies: 0.5 µM; stage: early (I-III) gametocyte; incubation 72 h. In a few lines:
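NF54 pfs16-GFP gametocytes, magnet-isolated at early (I/IIa, day 2) or late (day 8) stage, were plated at 10% parasitaemia, 0.1% haematocrit in 384-well poly-D-lysine imaging plates with compound in duplicate at 5 or 0.5 µM. Plates were incubated 72 h at 37°C, 5% CO2, 5% O2, then overnight with MitoTracker Red. Confocal imaging counted elongated GFP objects with MitoTracker signal above cut-off as viable gametocytes. Relative inhibition was normalised to in-plate vehicle and positive-control wells.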
On to `Cc1ccc(CN2CCC(C(=O)Nc3ccc(-c4cc5ccccc5[nH]4)cc3)CC2)o1`, for which the relative % inhibition stood at 9.97%.

`CCOC(=O)c1c(C)n(-c2ccccc2)c2ccc(OC(=O)c3cc(OC)c(OC)c(OC)c3)cc12`: the relative % inhibition stood at 17.7%.

`O=C(Nc1ccc(Cl)cc1)N1CCN(c2ccc3nncn3n2)CC1`: the relative % inhibition turned out to be 18%. As for `Cc1cc(Nc2ccc3ccccc3c2)n2ncnc2n1`, the relative % inhibition is -10.4%.

Regarding `O=C(Nc1ccc(-c2nc3cc(NC(=O)c4ccc(Cl)cc4)ccc3[nH]2)cc1)c1ccc(Cl)cc1`, the relative % inhibition was 6.74%. For the compound `CCc1ccc(Nc2cc(C)c3ccc(O)cc3n2)cc1`, the relative % inhibition was 1.9%. As for `COc1ccc2c(c1OC)C(=O)N1c3ccccc3N=C(c3ccc(C)cc3)CC21` (stereo not drawn), the figure is 11.7%. Consider `N=c1n(CCN2CCCCC2)c2ccccc2n1CC(=O)c1ccc(Cl)c(Cl)c1`, for which the relative % inhibition was -10.5%. With `COc1ccc2c(=O)cc(C(Cl)(Cl)Cl)oc2c1`, the relative % inhibition worked out at 68.6%.

On to `Cc1ccc(CSCc2ccc(C(=O)NC3CC3)o2)cc1`, for which the relative % inhibition is 1.49%. In the case of `CCc1ccc(Nc2cc(C)nc3nc(C)nn23)cc1`, the relative % inhibition is -3.8%. Consider `COc1cc(-c2nc(-c3ccc(Sc4ccccc4)cc3)c(-c3ccccc3)[nH]2)cc(OC)c1O`, for which the relative % inhibition was determined as 27%. Turning to `O=c1cc(NC2CCN(CCCc3ccccc3)CC2)c2cc(Cl)ccc2o1`, the relative % inhibition turned out to be 10.6%. On to `O=C(Nc1ccc(-c2nc3ccccc3[nH]2)cc1)c1ccc(Cl)c(Cl)c1`, for which the relative % inhibition is 14.9%.

On to `COc1ccc(C(=O)Nc2ccc(Cl)cc2C(=O)Nc2ccncc2)cc1`, for which the relative % inhibition is -7.22%. As for `Cc1ccc2c(C)nc(Nc3nc(C)cc(-c4ccccc4)n3)nc2c1`, the relative % inhibition came out at 38%. For `CC(=O)c1ccc(NC(=O)CSc2nc(-c3ccccc3Cl)ns2)cc1`, the relative % inhibition is 3.99%. The figure for `CCOC(=O)c1cn(CC)c2cc(N3CCCCC3)c(F)cc2c1=O` is 22%; for `CCCN(CCC)CCCNC(=O)c1cc2c(-c3ccc(OC)c(OC)c3)nn(C)c2s1` it is 29.6%; for `Cc1ccc(-c2cc(C(=O)Nc3ccc(S(=O)(=O)N4CCCCC4)cc3)[nH]n2)c(O)c1` it is 18%. As for `COc1ccc(-c2nc(NC(=O)CS(=O)(=O)c3ccc(F)cc3)sc2C)cc1`, the figure is 12.7%. Consider `Cc1sc(NC(=O)c2ccccc2)c(C(c2cccs2)N2CCN(c3ccccc3)CC2)c1C` (stereo not drawn), for which the relative % inhibition was 17.7%. `COc1cccc(NC(=O)Cn2c(C)c(C#N)c3ccccc32)c1`: the relative % inhibition was determined as 17%.

With `COc1ccccc1N=C1C(=O)c2ccccc2C(O)=C1N1CCCCC1`, the relative % inhibition came out at 21.8%.

As to `Cn1c(C(=O)c2cccc3ccccc23)nc2ccccc21`, the relative % inhibition is 3.04%. `CCn1nc(-c2ccc(C(=O)OC)cc2)nc2c(=O)n(C)c(=O)nc1-2`: the relative % inhibition turned out to be 18.4%.

Regarding `Cc1ccc(-c2cc3nc4c(c(O)n3n2)CCCC4)cc1`, the relative % inhibition worked out at 5.35%. In the case of `CN1CCN(c2nc(Nc3ccc(O)cc3)nc3ccccc23)CC1`, the relative % inhibition is -17.7%. For `N#Cc1nc(Cc2cccc3ccccc23)oc1N1CCN(C(c2ccccc2)c2ccccc2)CC1`, the relative % inhibition was -3.05%.

For `COc1cccc(Nc2nc(N)c3ccccc3n2)c1`, the relative % inhibition is -16.5%. The figure for `Oc1ccc2ccccc2c1CNc1nc2ccccc2[nH]1` is 11%; for `CC(C)CCNCC(O)Cn1c2ccccc2c2ccccc21` (stereo not drawn) it is 23.7%.

In the case of `COc1ccc(C)c2sc(N(Cc3cccnc3)C(=O)c3ccc(C#N)cc3)nc12`, the relative % inhibition was determined as 11.9%. For the compound `COc1ccccc1C(=O)ON=C(N)Cc1cccc2ccccc12`, the relative % inhibition was 13.9%. For `Nc1ccc(-c2nc3cc(Oc4ccc(Oc5ccc6[nH]c(-c7ccc(N)cc7)nc6c5)cc4)ccc3[nH]2)cc1`, the relative % inhibition amounted to 13.7%. Consider `COC(=O)c1ccc(Cl)c2c1C1C=CCC1C(c1cccc3ccccc13)N2` (stereo not drawn), for which the relative % inhibition was -9.28%. Take `COc1ccc2nc(N)nc(C)c2c1`: the relative % inhibition was 15.7%.

For `O=C(NCc1ccco1)C1CCN(S(=O)(=O)c2ccc(Cl)cc2)CC1`, the relative % inhibition was 7.81%.
